POLH inh = DNA polymerase eta (human) inhibition | Q9Y253 | recombinant Pol eta, fluorescent DNA replication assay | Potency, µM (series often up to 114 µM), for inactives: top-dose activity change, negative = inhibition, usual class: inhibitors | hit rate 1.2% among 390,000 | AID 588591; note: potency is the fitted concentration of half-maximal effect; % is set by controls: 0 for no effect and ±100 for the full control effect
Target sequence (Q9Y253 whole entry, looked up): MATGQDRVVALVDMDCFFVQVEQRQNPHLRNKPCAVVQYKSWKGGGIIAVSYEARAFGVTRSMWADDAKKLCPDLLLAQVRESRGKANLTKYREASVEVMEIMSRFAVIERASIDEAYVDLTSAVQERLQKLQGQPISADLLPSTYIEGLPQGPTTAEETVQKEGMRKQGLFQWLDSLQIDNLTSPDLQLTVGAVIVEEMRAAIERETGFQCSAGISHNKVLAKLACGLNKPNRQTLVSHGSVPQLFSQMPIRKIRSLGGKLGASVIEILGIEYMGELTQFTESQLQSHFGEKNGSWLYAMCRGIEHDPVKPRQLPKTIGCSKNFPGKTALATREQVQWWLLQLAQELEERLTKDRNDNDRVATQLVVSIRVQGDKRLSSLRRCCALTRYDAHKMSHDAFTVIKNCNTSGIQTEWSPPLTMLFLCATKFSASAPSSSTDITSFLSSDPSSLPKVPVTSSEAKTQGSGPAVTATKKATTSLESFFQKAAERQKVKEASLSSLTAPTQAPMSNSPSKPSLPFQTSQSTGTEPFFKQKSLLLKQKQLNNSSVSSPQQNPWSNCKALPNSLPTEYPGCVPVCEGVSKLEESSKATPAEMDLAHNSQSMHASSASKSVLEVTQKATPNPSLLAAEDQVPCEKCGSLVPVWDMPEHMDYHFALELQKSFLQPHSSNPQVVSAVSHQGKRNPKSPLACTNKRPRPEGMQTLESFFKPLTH
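Pol eta at 10 nM preincubated with compounds 15 min at room temperature; reaction started with fluorescent substrate (50 nM final) and read kinetically at 0 and 10 min.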
WRN inhibitor = inhibitors of human WRN helicase | Potency, µM (titrated, usually from 114 µM), for the others: at the top dose activity change, negative = inhibition, actives largely listed as inhibitors | AID 651768 | WRN helicase unwinding, fluorescent forked duplex, kinetic | Q14191 | hit rate 0.46% among 360,000; note: potency is the fitted concentration of half-maximal effect; % is set by controls: 0 for no effect and ±100 for the full control effect; nearly all actives have a fitted effect of over 55% in size
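Primary qHTS, 1536-well format. 20 nM WRN + compound, 15 min RT; start with 100 nM forked fluorophore/quencher duplex, 2 mM ATP (final); kinetic read ex 525/em 598 nm.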
PI5P4Ka inh = inhibitors of human PI5P4K alpha | PI5P4Kalpha enzyme, ADP-Glo luminescence, 60 min; hits give low values | max response, % | AID 652105 | hit rate 1.2% among 330,000 | P48426; active = max response of -50% or lower; inconclusive = between -30% and -50%; inactive = -30% or higher; note: value at the top dose of about 77 µM; % is set by controls: 0 for no effect and ±100 for the full control effect
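ADP-Glo luminescence end-point read after a 60 min room-temperature kinase reaction of PI5P4Kalpha plus substrate, initiated with ATP at 5 microM final. Buffer: 0.038 M HEPES pH 7.4, EGTA, 0.1% CHAPS, 5% DMSO.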
Pol iota inh = inhibitors of human DNA polymerase iota | Pol iota fluorescent replication assay, 10 min | hit rate 1% among 390,000 | Potency, µM (top dose mostly 115 µM), inactives show at the highest dose activity, negative = inhibition, hits mostly inhibitors; note: potency is the fitted concentration of half-maximal effect
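Pol iota at 10 nM preincubated 15 min with compounds at room temperature; reaction started with fluorescent substrate, 50 nM final. Fluorescence read kinetically at 0 and 10 min; buffer-only wells as negative control.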
POLB inh = inhibitors of human DNA polymerase beta; P06746; Pol beta primer extension/strand displacement, fluorescence kinetic; Potency, µM (series often up to 114 µM), without a hit: at the top dose activity change, negative = inhibition, usual class: inhibitors; hit rate 1.3% among 340,000; AID 485314; note: potency is the fitted concentration of half-maximal effect; % is set by controls: 0 for no effect and ±100 for the full control effect
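Preincubation: enzyme (10 nM) with compound, 15 min, RT. Reaction: substrate added to 50 nM final. Reads: 0 and 10 min. Analysis: normalized, Hill fit.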
POLK inh = blocks human DNA polymerase kappa activity. purified Pol kappa, fluorescent DNA synthesis assay, 10 min. Potency, µM (top dose mostly 107 µM), for the others: at the top dose activity, negative = inhibition, most hits filed as inhibitors. hit rate 0.53% among 400,000. Q9UBT6; note: potency is the fitted concentration of half-maximal effect; % is set by controls: 0 for no effect and ±100 for the full control effect
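Pol kappa 10 nM + cpd, 15 min RT; start w/ substrate 50 nM final; fluorescence kinetic read, 0 and 10 min. Neg ctrl: buffer, no enzyme.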
The depositor's hits bear a star; ? = inconclusive; / = no result given; ! = not confirmed by another sample; [ ] = remark or other dose. This is a sample that favours compounds with a hit; in the whole collection about 2.8% have one here. Unless noted, calls come from the whole dose curve; as a rule, active = well fitted curve in the direction sought with a large enough effect; inconclusive = small, poorly fitted or top-dose-only effect, or another doubt; inactive = no such curve, though single readings can be large; an effect the other way counts as inactive or inconclusive.

SMILES | POLH inh | WRN inhibitor | PI5P4Ka inh | Pol iota inh | POLB inh | POLK inh
Oc1ccccc1Oc1c(F)c(F)nc(N2CCCC2)c1F | -21% | -16% | -16 | ? | 45µM* | -7%[60.1 µM]
COc1cc(N=c2ssnc2Cl)c(OC)cc1Cl | -15% | 56µM*! | -68* | 20µM* | 25% | 9%
CC(=O)c1ccc(S(=O)(=O)Nc2ccc(-c3ccc(N4CCCCC4)nn3)cc2)cc1 | 79µM* | / | / | ? | ? | -15%[60.1 µM]
Clc1ccc2c(N/N=C/c3ccccc3Br)ccnc2c1 | -1% | ? | -27 | -12% | 22µM* | 0%
Cc1c(C)c2ccc(O[C@@H]3O[C@H](CO)[C@H](O)[C@H](O)[C@H]3O)cc2oc1=O | -11% | 4% | -1 | -5% | 6% | 15%
Cc1ccn2c(=O)nc(SCC(=O)Nc3ccc4c(c3)OCCO4)nc2c1 | ? | -4%[11.6 µM] | ? | 56µM* | / | -11%
Cc1cccc(-n2nnc(-c3nc(-c4cccs4)no3)c2N)c1C | -28% | / | / | ? | -16% | -20%
N#CC1=C(N)Oc2cc(O)c(Cl)cc2C1c1cccnc1 (centres undefined) | -6% | 5% | -52* | ? | -1% | -15%
COc1ccc(C(C[N+](=O)[O-])c2c(C)cc3ccccn23)cc1 (centres undefined) | 7% | -32% | -8 | 51% | 19% | -2%
COc1ccccc1/C=C1\C=Cc2ccccc21 | / | / | / | ? | / | 0%
O=C(O)c1ccc(O)c(O)c1 | -5% | 5% | -1 | ? | 25µM* | -7%
COc1ccc2c(Sc3ccccc3)c(C(=O)NCc3cc(Br)ccc3OC)[nH]c2c1 | -7% | / | / | -3% | 1% | -15%
COc1ccc(CNC(=O)Cn2ccc3cc(S(=O)(=O)N4CCCC4)ccc32)cc1OC | -4% | 3% | 0 | 33% | -18% | 3%
N#Cc1cccc2c1-c1ccccc1/C2=N/NC(N)=S | ? | -16% | -17 | 20µM* | 1% | -10%
Cc1csc(NC(=O)CN(C)S(=O)(=O)c2cccc3cccnc23)n1 | 1% | 0% | -4 | 2% | ? | -3%
CCCn1c(/C=C/c2ccco2)nc2ccccc21 | 13µM* | -15%[57.1 µM] | -52* | 45µM* | 22µM* | -36%
Cc1ccc(C(=O)NNC(=O)c2ccc3ccccc3c2)cc1 | -10% | -10% | 5 | 59% | / | -16%
CC(OC(=O)c1ccc2ccccc2c1)C(=O)N(C)Cc1ccccc1 (centres undefined) | -11% | 0% | 2 | -3% | / | -10%
O=C(c1cccc(N2C(=O)C3CC=CCC3C2=O)c1)N1CCN(c2ccccc2)CC1 (centres undefined) | -20% | 9% | / | -9%[58.9 µM] | 45µM* | -4%
COc1ccc2cc3c(N)nn(C(=O)c4ccc(OC)c(OC)c4)c3nc2c1 | ? | / | / | -3% | 16µM* | -7%
Nn1c(=S)[nH]c2sc3c(c2c1=O)CCCC3 | -12% | -19% | -70* | 25% | / | 2%
CCN(CC)C(=O)CC(c1ccc2c(c1)OCO2)c1c(OC)cc(OC)c2ccc(=O)oc12 (centres undefined) | 35µM* | -1% | -6 | 89µM* | 50µM* | 79µM*
COCCn1c(NC(=S)NC(=O)C2CC2)cc(=O)[nH]c1=O | -14% | ? | -60* | 80% | 2% | 0%
N=C1C(c2nc3ccccc3[nH]2)=C(O)CN1c1ccccc1 | -16% | -14% | 1 | 3% | 13% | -1%
COc1ccc(OC)c(/C=N/NC(=O)c2[nH]ncc2Br)c1 | -20% | 4% | -6 | -7%[58.9 µM] | 37% | -3%
SMILES | POLH inh | WRN inhibitor | PI5P4Ka inh | Pol iota inh | POLB inh | POLK inh
COc1cc(OC)cc(C(=O)NCCc2csc(-c3cccc(C)c3)n2)c1 | -20% | / | / | -7% | 10% | -2%[60.1 µM]
COc1ccc(-c2ccc3c(c2)S(=O)(=O)c2cccc(C(=O)NC[C@@H]4CCCO4)c2C3=O)cc1OC | 28µM* | -14% | -9 | ? | / | -10%
O=C1NC(=Nc2cccc(O)c2)S/C1=C\c1cccnc1 | -9% | -16% | -60* | -2% | 1% | 20%
Cc1cccc(C)c1C(O)c1ncc(-c2cccc(C(F)(F)F)c2)[nH]1 (centres undefined) | / | -5% | 14 | / | / | /
O=c1cc(CCl)nc2sc3ccccc3n12 | 50µM* | -5%[11.6 µM] | -26 | 35µM* | ? | ?
COc1ccc(OC)c(NC(=O)COC(=O)CC2CCCCC2)c1 | -18% | -8% | 11 | 1% | / | -6%
Cc1ncc(C[n+]2csc(CCOP(=O)(O)OP(=O)(O)O)c2C)c(N)n1 | / | / | / | / | / | -2%[60.1 µM]
Cc1cc(Br)ccc1NC(=O)C1CCN(S(=O)(=O)c2cnc[nH]2)CC1 | -9% | -9% | 0 | 24% | 31% | 5%
CSc1nc(-c2ccco2)nn1C(=O)c1cccs1 | -10% | 11% | -6 | ? | -24% | -14%
CCN1C(=O)CCC(C(=O)O)C1c1ccc(OC)cc1 (centres undefined) | -11% | -1% | 2 | 39% | 0% | -4%
COc1cc2oc(=O)ccc2c(OC)c1CC(O)C(C)(C)O (centres undefined) | -4% | 1% | 0 | 5% | -2% | 8%
O=C(Cn1c(=O)n(Cc2ccc3c(c2)OCO3)c(=O)c2oc3ccccc3c21)Nc1ccccc1F | -3% | / | / | 14% | -16% | -9%
Cc1ccc(CNC(=O)c2c[nH]n3c(=O)c(Cc4ccc(F)cc4Cl)c(C)nc23)cc1 | 71µM* | / | / | ? | 50µM* | ?
CCCc1nn2c(=O)cc(COC(=O)c3cccc(NC(=O)c4cccs4)c3)nc2s1 | -1% | / | / | ? | 3.5µM* | -7%[60.1 µM]
COc1ccc(-n2sc3ccccc3c2=O)cc1 | -22% | -2% | -89* | / | / | /
O=c1c2c3c(sc2nc2n1CCCCC2)CCC3 | -12% | 3% | -20 | 11% | 32µM* | 6%
O=C(Nc1ccccc1Cl)C1CCN(c2nc3ccccc3nc2C(F)(F)F)CC1 | -10% | / | / | 16% | 27% | 19%
Cc1ccc2occ(CC(=O)Nc3nnc(C(C)C)s3)c2c1 | -3% | / | / | 79µM* | 20% | 17%
CCNc1ccccc(C(=O)/C=C/c2ccc3c(c2)OCO3)c1=O | 10µM* | 56µM* | -56* | ? | 56µM* | 25µM*

Compound activity from PubChem.
